Measured values: PubChem BioAssay (NCI)
The panel holds about 79,000 compounds, 15% with a hit somewhere; the sample as a whole holds those more often. Cut-off read from the data, not from the text of the source: active = growth inhibition above about 70%; inactive = the rest.

Legend:
[1] = NCI Yeast Anticancer Drug Screen. Data for the rad50 strain (AID 155);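 note: 0% = growth of vehicle-only cultures of the same strain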; details: S. cerevisiae rad50 strain growth inhibition; at 50.0 µM; stronger effect = higher value
In short: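 A DNA repair-deficient yeast mutant serves as the test organism; compound-induced growth inhibition is calculated against vehicle-treated cells.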

[2] = NCI Yeast Anticancer Drug Screen. Data for the mec2-1 strain (AID 157); details: S. cerevisiae mec2-1 strain, at 50.0 µM, stronger effect = higher value
In short: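 Compounds were applied to mec2-1 yeast cells. Their growth was then compared with that of vehicle-treated cultures to give growth inhibition.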

[3] = NCI Yeast Anticancer Drug Screen. Data for the sgs1 mgt1 strain (AID 161);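 note: 0% = growth of cultures given vehicle only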; details: S. cerevisiae sgs1 mgt1 strain, at 50.0 µM, stronger effect = higher value
In short: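 Yeast cells carrying a defined DNA-repair defect were exposed to test compounds. Growth inhibition was measured relative to vehicle-treated controls.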

[4] = NCI Yeast Anticancer Drug Screen. Data for the cln2 rad14 strain (AID 165);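 note: 0% = growth equal to vehicle treated cultures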; details: S. cerevisiae cln2 rad14 strain, at 50.0 µM, stronger effect = higher value
In short: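 Strain: cln2 rad14 yeast, altered in cell cycle control and DNA damage repair. Read-out: growth inhibition vs vehicle.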

[5] = NCI Yeast Anticancer Drug Screen. Data for the bub3 strain (AID 167); details: S. cerevisiae bub3 mutant strain, at 50.0 µM, stronger effect = higher value
In short: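 Inhibition values come from growth of compound-treated mutant yeast normalised to vehicle-treated controls.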

[6] = NCI Yeast Anticancer Drug Screen. Data for the mlh1 rad18 strain (AID 175); details: S. cerevisiae mlh1 rad18 strain growth inhibition; at 50.0 µM; stronger effect = higher value
In short: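 A repair-deficient yeast strain is exposed to test compound, and growth is scored relative to vehicle-treated controls.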

Measured: growth inhibition

Cc1cc(=O)oc2cc(OC(=O)Nc3ccc(F)c([N+](=O)[O-])c3)ccc12
inactive: [1] 7.85% | [2] 45.2% | [3] 27.1% | [4] -11.8% | [5] 53.9% | [6] 12.5%

O=c1oc2ccccc2cc1CCBr
inactive: [1] 16.4% | [2] 11.4% | [3] -6.1% | [4] -3.3% | [5] -9.2% | [6] -8.05%

CC1CCCCN1C(CC(=O)c1ccccc1)C(=O)c1ccccc1 (stereo unspecified)
inactive: [1] 21.4% | [2] 24.1% | [3] 8.55% | [4] 17.1% | [5] 18.4% | [6] 38.7%

CC1(C)CC([NH-])(C(=O)O)CC(C)(C)N1O.CC1(C)CC([NH-])(C(=O)O)CC(C)(C)N1O.[Pt+2]
inactive: [1] -5.65% | [2] -8.75% | [3] -6.5% | [4] -45.6% | [5] -1.05% | [6] -23.8%

CC(=O)OCCSSCCOC(C)=O
inactive: [1] -4.9% | [2] -26.4% | [3] 13% | [4] 6.55% | [5] -1.9% | [6] -3.75%

CC(CC[C@@H](O)C(C)(C)O)C1[C@@H](O)CC2(C)C3CC(O)C4C(C)(C)[C@@H](OC5OC(CO)C(O)C(O)C5O)CC[C@@]45C[C@@]35CC[C@]12C (stereo partly specified)
inactive: [1] -14.9% | [2] 2.65% | [3] 0.15% | [4] -30.2% | [5] -5.9% | [6] -28.1%

CC(=O)Nc1ncc2ccccc2c1-c1ccc(NC(=O)CCCl)cc1
inactive: [1] -0.65% | [2] 19.4% | [3] 19.8% | [4] -1.3% | [5] 3.6% | [6] 12.8%

C[Si](C)(C)O[Si](C)(C)CCl
inactive: [1] -28.9% | [2] -12.4% | [3] -3.1% | [4] -10.2% | [5] -6.2% | [6] -34.2%

CCOC(=O)c1ccc(C(=O)OCC)n1-c1cc2cc(c1)CSCc1cc(cc(-n3c(C(=O)OCC)ccc3C(=O)OCC)c1)CSC2
inactive: [1] -26.2% | [2] -30.1% | [3] -20.9% | [4] 16.6% | [5] -13.8% | [6] -5.15%

N/N=C1/CCCc2nonc21
inactive: [1] -19.7% | [2] -17.1% | [3] -29.4% | [4] -22.2% | [5] -25.4% | [6] -48.4%

CC1(C)CC23C(=O)N(c4ccccc4)C(=Nc4ccccc4)NC2=CC(C#N)=C(C#N)C3O1 (stereo unspecified)
inactive: [1] 2.6% | [2] -3.9% | [3] 5.3% | [4] 23.9% | [5] 0.85% | [6] -15.8%

CC(C)CCC[C@@H](C)[C@H]1CC[C@@]2(C)[C@@H]3CC[C@@H]4C(=O)CC[C@]4(C)[C@H]3CC[C@]12C
inactive: [1] 31.3% | [2] 1.5% | [3] 41.5% | [4] 26.8% | [5] 1.6% | [6] 42.1%

CC1C/C=C2\CSC(NC(=O)/C3=C\N(C/C=C/C=C/C(O)CC(O)CC(=O)N3)C2=O)C(=O)O1 (stereo unspecified)
inactive: [1] 13.7% | [2] 11.7% | [3] 22.2% | [4] 19% | [5] 17.5% | [6] 18.2%

O=c1nc(Oc2ccccc2)nc2ncccn12
inactive: [1] 47% | [2] 26.1% | [3] 40.5% | [4] 20.2% | [5] 50.6% | [6] 65%

N=C(N)SCc1ccc(Cl)cc1Cl (tested in a mixture with another compound)
inactive: [1] 34.1% | [2] 12.3% | [3] 6.35% | [4] 3.05% | [5] 7.9% | [6] 26.4%

CC(O)CSCC(C)O (stereo unspecified)
inactive: [1] 10.1% | [2] -4.2% | [3] -16.7% | [4] 12.4% | [5] -7.7% | [6] 3.05%

CN(C)c1ncnc2c1ncn2C1OC(CO)C(O)C1O (stereo unspecified)
inactive: [1] 14.2% | [2] 20% | [3] 4% | [4] -34.4% | [5] 18.1% | [6] 24.5%

CCC/C=C/C=C/C1CC(O)C(O)C(=O)C1CO (stereo unspecified)
inactive: [1] 5.25% | [2] -29.6% | [3] 17.1% | [4] 7.9% | [5] 1.9% | [6] -0.7%

Cc1cc(Sc2ccccc2)nc2ccccc12
inactive: [1] 8.5% | [2] -12.2% | [3] 41.6% | [4] 4.1% | [5] 48.5% | [6] 12.3%

C1CSCC2(COC2)CSCCSCC2(COC2)CS1
inactive: [1] -23.1% | [2] -13.4% | [3] -18.9% | [4] -3.05% | [5] -7.35% | [6] -18.6%

CCCCC1(O)C(=O)N(c2ccccc2)N(c2ccccc2)C1=O
inactive: [1] 17.2% | [2] 11.1% | [3] 7.45% | [4] 13.1% | [5] 22.4% | [6] 4.2%

c1ccc2c(c1)CCc1c-2n[nH]c1-c1[nH]nc2c1CCc1ccccc1-2
inactive: [1] -12.1% | [2] -10% | [3] -1.3% | [4] -21.9% | [5] -26.2% | [6] -5%

CC(=O)NCC1CCCO1 (stereo unspecified)
inactive: [1] 2.65% | [2] -18.6% | [3] -20.4% | [4] 3.85% | [5] 3.75% | [6] -5.9%

Nc1nc(Cl)cc(Nc2ccc3c(c2)CCC3)n1
inactive: [1] 15.2% | [2] 6.8% | [3] 26.5% | [4] 19.1% | [5] 23.6% | [6] -20.4%

CCCCCN(C(=O)c1ccccc1C(=O)N(CCCCC)c1ccccc1)c1ccccc1
inactive: [1] 15.3% | [2] 7.85% | [3] 15.8% | [4] 30.6% | [5] 3.4% | [6] 42%

O=c1[nH]c(C(F)(F)F)c(CCc2ccccc2)c(=O)[nH]1
inactive: [1] 3.5% | [2] 20.1% | [3] 36.9% | [4] -3.8% | [5] 36.3% | [6] 29.8%

O=P(CCC(O)c1ccccc1)(c1ccccc1)c1ccccc1 (stereo unspecified)
inactive: [1] -7.45% | [2] 5.65% | [3] -0.65% | [4] 0.5% | [5] -9.6% | [6] 9.8%

O=C(O)c1cccc(C(=O)O)c1S(=O)Cc1ccccc1 (stereo unspecified)
inactive: [1] 3.45% | [2] -15.1% | [3] 1.2% | [4] -0.15% | [5] -17.1% | [6] 17.9%

CC(=O)Oc1cc2c(c3ccc4ccccc4c13)CCc1ccccc1-2
inactive: [1] 11.8% | [2] -11.7% | [3] 10.1% | [4] 10.2% | [5] 0.1% | [6] 4.9%

CC(C)C1OCC=CCO1
inactive: [1] 7.65% | [2] -6.7% | [3] -13.2% | [4] -9.85% | [5] 13.7% | [6] -3%

CC1(C)COC2(CC(C)(C)OC2(C)C)OC1
inactive: [1] -1.45% | [2] 0.8% | [3] -6% | [4] -40.8% | [5] -7.25% | [6] 14.8%

CC(=O)Nc1ccc(S(=O)(=O)Nc2c(N)[nH]c(=S)[nH]c2=O)cc1
inactive: [1] 14% | [2] 3.9% | [3] 1.25% | [4] -3.75% | [5] 9.5% | [6] 9.45%

CNc1ncn(-c2c(C)cccc2C)c(=O)n1
inactive: [1] -2.5% | [2] -3.6% | [3] 8.85% | [4] -15.8% | [5] -2.65% | [6] 4.05%

C/C(=N\NC(=S)N(C)C)c1nc2ncccc2[nH]1
inactive: [1] -44.1% | [2] -24.1% | [3] -64.8% | [4] -1.5% | [5] 18.7% | [6] -19.1%

O=[N+]([O-])c1ccc(N=C(Nc2ccc([N+](=O)[O-])cc2)c2ccccc2)cc1
inactive: [1] 12.1% | [2] -16.2% | [3] -1.6% | [4] -33.6% | [5] -12.6% | [6] -14.5%

BrCCOc1ccccc1
inactive: [1] 19.4% | [2] 8% | [3] -28.6% | [4] -29.5% | [5] -8.3% | [6] -25.5%

CNC(=S)SC(=S)NC
inactive: [1] 14.6% | [2] 8.3% | [3] -4.55% | [4] -20.4% | [5] -1.75% | [6] 4.75%

ClC1(Cl)C2CCOC21n1cnc2ccccc21 (stereo unspecified)
inactive: [1] 11.8% | [2] -5.1% | [3] -8.3% | [4] 4.95% | [5] 8.25% | [6] -11.2%

CCCCCCCCCCCCCCCCCCC1=CC(=O)c2ccccc2C1=O
inactive: [1] 16.1% | [2] 3% | [3] 25.6% | [4] 31% | [5] 8.4% | [6] 14.9%

Clc1ccc(-c2ccncc2)cc1
inactive: [1] 17.1% | [2] -9.15% | [3] 7.2% | [4] -69.7% | [5] 13.1% | [6] 5.7%

O=C(CCN1C(=O)NC(c2ccccc2)(c2ccccc2)C1=O)NCCN1CCOCC1
inactive: [1] -0.6% | [2] 13.5% | [3] 5.7% | [4] 0.95% | [5] -2% | [6] 24.7%
